Results: ChEMBL document CHEMBL3988442, “University of Dundee, Small-Polar-MMV Screening Library” (2021)
In all, about 48,000 compounds went through this assay and about 13,000 (27%) showed an effect of 50% or more. This is one part of the list.

System: Wolbachia pipientis
Assay: Anti-Wolbachia Cell-Based Screen
Type: functional
Design: scale not given: in the data most compounds retested in dose-response had high values
Settings: 5 µM

Row | Structure (SMILES) | Percent Effect
1 | Cc1cccnc1CN1CCOC(Cc2cccc3ccccc23)C1 (stereo not given) | -2.143%
2 | Cc1ccc(C(=O)N2CCn3cnc(COCC4CC4)c3C2)cn1.O=C(O)C(F)(F)F | -1.031%
3 | Cc1cc(CC2COc3ccccc3C2)cnc1N (stereo not given) | -19.29%
4 | Cc1noc(-c2ccnc(N3CCN(C4CCOCC4)CC3)c2)n1 | 8.096%
5 | Cc1ccc2c(c1)OCCN2C(=O)c1ccc(=O)n(C)c1 | 10.97%
6 | CCc1nnsc1C(=O)NCc1c(C)nn(CCOC)c1C | 22.53%
7 | CCC(=O)NCC(=O)NC(Cc1ccccc1)c1sccc1C (stereo not given) | 6.747%
8 | CCc1noc(C(C)N2CCC(NS(=O)(=O)c3ccccc3)CC2)n1 (stereo not given) | -5.336%
9 | Cc1csc(CNC(=O)NCCc2ccc3c(c2)OCCO3)n1 | -0.3298%
10 | CC(C)(C)n1ncc2c(=O)[nH]c(N3CCN(CC(F)F)CC3)nc21 | 4.311%
11 | Cc1nccn1-c1cc(CNC(=O)CCNC(=O)OC(C)(C)C)ccn1 | -3.866%
12 | Cc1ccccc1[C@@H]1CN(CCCS(=O)(=O)N(C)C)C[C@H]1C(=O)O | -19.2%
13 | O=C(NCC1CC1)C1CN(C(=O)c2ccncc2)CC12CCOCC2 (stereo not given) | -0.9426%
14 | Cc1cncc(C2CCCN(C(=O)c3c[nH]c(=O)[nH]c3=O)C2)n1 (stereo not given) | -6.344%
15 | Cl.c1cnc(N2CCCC(NCc3ccc(-n4ccnc4)cc3)C2)nc1 (stereo not given) | 24.04%
16 | Cc1ccc(CN2CCc3ncnc(C4CC4)c3CC2)s1.O=C(O)C(F)(F)F | -13.47%
17 | O=C(Cn1cnc2cc3c(cc21)OCCCO3)NCCc1ccccc1 | 66.67%
18 | CCOCC(=O)N1CCC2(CC1)COCCN2CCN(C)C.O=C(O)C(F)(F)F.O=C(O)C(F)(F)F | 122.8%
19 | O=C(c1n[nH]cc1Cl)N1CCCC(n2nnc3cc(F)ccc32)C1 (stereo not given) | 121.3%
20 | CN(Cc1ncc(C(C)(C)C)o1)CC1CCCN1c1cccnn1 (stereo not given) | 16.2%
21 | N#Cc1cc2c(=O)n(CC(O)Cc3ccccc3)ccc2[nH]c1=O (stereo not given) | -6.856%
22 | CCOc1cccc(NC(=O)c2cscn2)n1 | -16.65%
23 | O=C(C1CCN(c2ncnc3cccc(F)c23)CC1)N1CCCC1 | -3.07%
24 | Cn1cc(Cl)c(CN2CCCC(Cn3cc(CO)nn3)C2)n1 (stereo not given) | -2.88%
25 | Cn1ccnc(Nc2ccc3c(c2)CCN3C(=O)c2ccoc2)c1=O | 61.04%
26 | CCN1CC2(CCCCN2C(=O)c2ccsc2)CC1=O (stereo not given) | 92.4%
27 | CC(C)(C)SCCN1CC(=O)N2CC[C@@H](O)C[C@H]2C1=O | 105.3%

Row | Structure (SMILES) | Percent Effect
28 | c1csc(-c2nc(CN3CCCC3Cn3cncn3)co2)c1 (stereo not given) | 2.244%
29 | CC(OCC1CC1)C(=O)Nc1nccn1Cc1ccccc1 (stereo not given) | -19.61%
30 | O=C1CCNc2ccc(F)cc2CN1Cc1ccco1 | 96.92%
31 | Cc1noc(C)c1CNC(=O)NCCOc1ccc(F)cc1F | -6.419%
32 | COCCOc1ccc(NC(=O)N(CC2CCOC2)C2CC2)cn1 (stereo not given) | -6.429%
33 | CCN(C)C[C@@H]1CN(S(=O)(=O)c2ccc(C#N)cc2)C[C@@H]1CO | -9.397%
34 | O=C(O)C(F)(F)F.O=C(c1ccncc1)N1C[C@@H]2CCN(c3cccnc3)C[C@@H]2C1 | -5.49%
35 | CSc1ncccc1C(=O)N(C)CCc1scnc1C | 0.9599%
36 | CCN(Cc1nc2c(cnn2C)c(=O)[nH]1)c1cccc(Cl)c1 | -0.7695%
37 | CCc1n[nH]c(C2CN(C(=O)c3ccc4c(c3)CCCC4)CCO2)n1 (stereo not given) | 128.9%
38 | COCC1CC2(CCN(C(=O)c3ccc(F)c(Cl)c3)CC2)CO1 (stereo not given) | -3.157%
39 | COc1cccnc1NC(=O)COc1c(C)cccc1C | -5.049%
40 | CC(C)(C(=O)NCCS(N)(=O)=O)c1cccc(Br)c1 | -14.63%
41 | CCC1c2ccc(C)n2CCN1C(=O)Cn1cnc2sc(C)cc2c1=O (stereo not given) | 132.6%
42 | CCN(CCS(=O)(=O)CC)CC1CCCO1 (stereo not given) | 2.463%
43 | O=C(NCC(O)c1ccc(F)c(F)c1)c1cccnc1O (stereo not given) | -2.059%
44 | CCn1cc(NC(=O)NCCc2ccc3c(c2)OCO3)cn1 | 124.8%
45 | Cc1nc(C)c2c(n1)CCN(Cc1ccco1)CC2 | -8.406%
46 | CCOCC(=O)N1C[C@@H]2CC[C@H](C1)N(Cc1ccccn1)C2=O | 2.863%
47 | CC(C)(C)n1ncc(NCCc2ccccc2C(F)(F)F)c(Cl)c1=O | 139.1%
48 | O=C(CN1CCCC(c2ccn[nH]2)C1)Nc1nc2c(s1)CCC2 (stereo not given) | -12.59%
49 | CCS(=O)(=O)CCNC(=O)[C@@]12CNC[C@@H]1CN(C1CCCC1)C2 | 17.06%
50 | Cc1cc(-c2cccc(-c3ccn(CCCO)n3)c2)nc(N(C)C)n1 | 105.4%
51 | Cc1cc(-c2nccs2)nc(C2CCN(Cc3ccncc3)CC2)n1.Cl | 130.1%
52 | Cc1ccc(C(=O)N2CCC(=O)N(CC3CC3)C(C(C)C)C2)c(=O)[nH]1 (stereo not given) | 0.658%
53 | CC(C)c1nccn1-c1nccnc1C1CCCN1Cc1cccnc1 (stereo not given) | 125.6%
54 | CCCSc1ncc(CN2CCN(C)C(=O)C2C)cn1 (stereo not given) | 3.746%

Row | Structure (SMILES) | Percent Effect
55 | COCc1cccc(S(=O)(=O)NCc2cnn(C)c2C)c1 | 10.62%
56 | O=C(CNC(=O)Nc1cccc(Cl)c1SC(F)F)NC1CC1 | -13.14%
57 | Cc1ccc(S(N)(=O)=O)cc1C(=O)NC1CCN(C2CC2)CC1 | 102.7%
58 | CC[C@@]1(O)CCN(C(=O)CCSCc2ccc(F)cc2)C[C@H]1O | 8.229%
59 | CCc1nc(CN2CCCN(C(=O)C3CCC3)CC2)cs1 | 7.838%
60 | O=C(NC1CCCN(c2ccccc2Cl)C1)c1nc(=O)[nH][nH]1 (stereo not given) | 109.8%
61 | c1nc(N2CCCC2Cn2cncn2)c2ccsc2n1 (stereo not given) | -0.0676%
62 | CCOc1cc(=O)n2c(c1C(=O)OCc1ccc(C)cc1)CCCC2 | 83.47%
63 | Cc1noc(C)c1CC(=O)N1CCCC(Cn2ccnc2C)C1 (stereo not given) | 108.2%
64 | CCC(=O)N1CCc2[nH]cnc2C12CCN(C1CCOCC1)CC2 | -8.971%
65 | Cc1noc([C@@H]2C[C@H](NC(=O)Nc3cccc(F)c3)CN2C)n1 | -4.092%
66 | O=C(C1CCOCC1)N1C[C@H]2CCC[C@@]2(COc2cccnc2)C1.O=C(O)C(F)(F)F | 89.34%
67 | CSCCN1CCC(NC(=O)c2cccc(C3CCCNC3)c2)CC1 (stereo not given) | 92.44%
68 | CN(C)C(=O)CN1CCCC1c1nccnc1Nc1ccccn1 (stereo not given) | 99.96%
69 | CN(C)CCN1CCOCC2(C1)CN(Cc1ccco1)CCO2.O=C(O)C(F)(F)F.O=C(O)C(F)(F)F.O=C(O)C(F)(F)F (stereo not given) | 27%
70 | CCCC(=O)NC1CCCN(c2nc3ccccc3cc2CO)C1 (stereo not given) | 0.5391%
71 | CC(=O)N1CCCC2(CCN(Cc3ccc(Cl)c(F)c3)C2)C1 (stereo not given) | 9.026%
72 | O=C(NCc1nn(-c2ccccc2)c2c1CCC2)NC1CC1 | -2.781%
73 | Cc1occc1CN(C)C(=O)Nc1ccc(=O)n(C)c1 | 5.737%
74 | COc1nc2c(cc1C(=O)NCc1noc(Cc3cccs3)n1)CCC2 | -29.09%
75 | Cc1nc(NCCSc2ccccn2)c2c(C)noc2n1 | 2.263%
76 | Cc1ccc(N2CCCC(N(C)Cc3noc(C4CC4)n3)C2)nn1 (stereo not given) | -34.27%
77 | CC(C)[C@@H]1CN(Cc2cnc(C3CCCCC3)nc2)C[C@H]1C(=O)O | -8.433%
78 | CCN1CCCC1CN(Cc1cc[nH]n1)CC1CCN(CCOC)CC1 (stereo not given) | -0.05242%
79 | O=C(Nc1ccc(-c2csnn2)cc1)N1CC[C@H](O)C1 | -5.302%
80 | CCC(C)N(Cc1cc(C)n[nH]1)Cc1ccccc1Cl (stereo not given) | 4.348%
81 | CCC1CCCCN1C(=O)Cn1cnc(C#N)n1 (stereo not given) | -4.598%

Row | Structure (SMILES) | Percent Effect
82 | COc1ccc(F)cc1C[S+]([O-])CC(=O)NCC(C)C (stereo not given) | -12.33%
83 | CC1COCCN1Cc1nc(-c2ccc(F)cc2)no1 (stereo not given) | 110.9%
84 | Cn1ncc2c(NCCn3cccc3)nc(C3CCCC3)nc21 | 12.23%
85 | CC(C(=O)NCC1(c2cccc(Br)c2)CCC1)S(C)(=O)=O (stereo not given) | -10.98%
86 | CC(=O)N1CCCN(C(=O)NCCCNS(C)(=O)=O)CC1 | -1.689%
87 | OC1CCN(Cc2c(-c3ccco3)[nH]c3ncccc23)CC1 | 97.96%
88 | CCc1n[nH]c(C2CN(Cc3csc(C4CCCC4)n3)CCO2)n1 (stereo not given) | 5.778%
89 | O=C(CCc1ccc(O)cc1)N1CCC(Cc2ccc(CO)cc2)C1 (stereo not given) | -11.56%
90 | Nc1nccnc1C(=O)N1CCN(Cc2cccc3ccccc23)CC1 | -30.2%
91 | COc1cccnc1NC(=O)COC1CCCC1 | 13.24%
92 | O=C(Cn1cccn1)N1CCC(c2nnc(C(F)(F)F)o2)CC1 | 121.4%
93 | COc1cc(NCCNC(=O)c2cc[nH]c2C)cc(OC)c1 | -11.29%
94 | CN(C)C(=O)c1ccc(CNc2c(Cl)cccc2C#N)cc1 | -8.933%
95 | CC(NC(=O)Nc1nccs1)c1ccncc1 (stereo not given) | -0.7222%
96 | CCCn1cc(C(=O)N2CCCC(Cc3nccs3)C2)cn1 (stereo not given) | 95.18%
97 | CCNC(=O)[C@@H]1C[C@@H](N)CN1C(=O)CCc1ccc(C)c(C)c1 | -3.444%
98 | Cc1nc2c(c(NCC(=O)NC(C)C)n1)Cc1ccccc1OC2 | 92.9%
99 | O=C(CSCC1CC1)N1CCCN(Cc2ccc(F)cc2)CC1 | 113.6%
100 | Cc1nc(CN(C)C2CCN(Cc3ccno3)C2)no1 (stereo not given) | 0.1776%
101 | N#Cc1cc2n(n1)CCN(C(=O)CCc1c[nH]c3ccccc13)C2 | -21.25%
102 | CCO[C@H]1CO[C@@]2(CCCN(Cc3scnc3C)C2)C1.O=C(O)C(F)(F)F | 114.2%
103 | COc1ccccc1-c1cc(C(F)(F)F)c2c(C)nn(CC(=O)O)c2n1 | -3.37%
104 | Cc1ccc(C(=O)NCC2CCCCO2)c(=O)[nH]1 (stereo not given) | 8.158%
105 | COc1cccc(CN2CCCCC2Cn2nc(C)nc2C)c1 (stereo not given) | 129.9%
